The values that follow come from PubChem BioAssay.

SMILES strings stand for the structures. The source made the active and inactive calls.

Test [1] concerns Plasmodium falciparum Sir2 (PF13_0152, Sir2A). The test can be described thus: pfSir2 binders on small-molecule microarrays, primary screen, biochemical, small-molecule microarray, 635 nm fluorescence (AID 1098).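 Further: score merges spot fluorescence intensity with its signal-to-noise ratio.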 To be noted: small-molecule microarray binding, fluorescence 635 nm; higher = more signal.
Test [2] is described as follows: small-molecule microarray binders of probe aDKK1, primary screen, biochemical, biotinylated probe, 635/667 nm fluorescence (AID 1099).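 Further: score merges 667nm spot fluorescence with signal to noise across triplicate slides; reference of the scale not given here.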 To be noted: higher = more signal.
Test [3] is described as follows: small-molecule microarray binders of probe aCHRDL2, primary screen, biochemical, biotinylated probe, 635/667 nm fluorescence (AID 1100). To be noted: higher = more signal.
Test [4] is described as follows: splicing luciferase reporter signal modulators, primary screen, spliceosome inhibition project, cell-based, HEK293, splice +/- reporter (AID 1101).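 Further: HEK293 cells carrying a splicing-competent luciferase reporter gene; test concentration not given here.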 To be noted: luminescence, 24 h, higher = more signal, called active from +8 up or from −8 down. Background: A reporter such as luciferase makes a cellular process visible.
Test [5] concerns the target Fibroblast growth factor 10 (Homo sapiens) (UniProt O15520). In words: FGF10 binders on small-molecule microarrays, primary screen, biochemical, small-molecule microarray, 635 nm fluorescence (AID 1102). Particulars: FGF10 binding, fluorescence 635 nm, higher = more signal.
For test [6], the system named is glycogen synthase kinase-3 (GSK3A per assay name; protocol says GSK3B). In words: GSK3 binders on small-molecule microarrays, primary screen, biochemical, small-molecule microarray, 635 nm fluorescence, GSK3A (AID 1103). Further: the record names both GSK3A and GSK3B. To be noted: small-molecule microarray binding, fluorescence 635 nm; higher = more signal.
Test [7] deals with Epidermal growth factor receptor (Homo sapiens) (UniProt P00533). The test can be described thus: EGFR binders on small-molecule microarrays, primary screen, biochemical, small-molecule microarray, 635 nm fluorescence (AID 1104).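 Further: score merges 667 nm emission intensity with spot signal to noise over triplicate slides.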 Particulars: EGFR binding, higher = more signal.
Test [8] concerns the target Follistatin-related protein 3 (Homo sapiens) (UniProt O95633). The test can be described thus: FSTL3 binders on small-molecule microarrays, primary screen, biochemical, small-molecule microarray, 635 nm fluorescence (AID 1105).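 Further: score merges emission near 667 nm and signal to noise per printed spot across three slides.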 Particulars: FSTL3 binding, higher = more signal.
The target in test [9] is Dickkopf-related protein 1 (Homo sapiens) (UniProt O94907). In words: DKK1 binders on small-molecule microarrays, primary screen, biochemical, small-molecule microarray, 635 nm fluorescence scan (AID 1106).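 Further: score merges emission near 667 nm with signal to noise over three replicate slides.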 Particulars: DKK1 binding, higher = more signal.
Test [10] has as its system Inhibin beta A chain (activin A). The test can be described thus: INHBA (activin A) binders on microarrays, primary screen, biochemical, small-molecule microarray, 635 nm fluorescence scan (AID 1107).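 Further: mouse activin A protein probed at 4.33 µg/mL on printed slides; score merges bound-protein fluorescence near 667 nm with spot signal-to-noise.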 To be noted: small-molecule microarray binding, higher = more signal.

Chain of Fibroblast growth factor 10 (Homo sapiens) (O15520 whole entry, looked up): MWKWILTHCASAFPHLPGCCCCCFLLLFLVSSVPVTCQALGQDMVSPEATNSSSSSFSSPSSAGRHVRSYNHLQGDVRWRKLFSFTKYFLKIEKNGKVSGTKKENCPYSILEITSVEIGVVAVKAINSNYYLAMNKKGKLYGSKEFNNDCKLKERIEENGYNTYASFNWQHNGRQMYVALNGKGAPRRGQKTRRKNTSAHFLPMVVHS
Chain of Follistatin-related protein 3 (Homo sapiens) (O95633 whole entry, looked up): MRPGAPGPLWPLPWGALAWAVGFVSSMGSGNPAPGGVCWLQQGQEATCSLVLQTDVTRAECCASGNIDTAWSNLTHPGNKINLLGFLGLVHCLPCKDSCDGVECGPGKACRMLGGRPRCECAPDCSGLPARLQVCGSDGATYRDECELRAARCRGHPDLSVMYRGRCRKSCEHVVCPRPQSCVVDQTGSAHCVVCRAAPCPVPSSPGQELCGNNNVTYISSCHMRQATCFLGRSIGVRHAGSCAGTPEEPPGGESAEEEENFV
Chain of Dickkopf-related protein 1 (Homo sapiens) (O94907 whole entry, looked up): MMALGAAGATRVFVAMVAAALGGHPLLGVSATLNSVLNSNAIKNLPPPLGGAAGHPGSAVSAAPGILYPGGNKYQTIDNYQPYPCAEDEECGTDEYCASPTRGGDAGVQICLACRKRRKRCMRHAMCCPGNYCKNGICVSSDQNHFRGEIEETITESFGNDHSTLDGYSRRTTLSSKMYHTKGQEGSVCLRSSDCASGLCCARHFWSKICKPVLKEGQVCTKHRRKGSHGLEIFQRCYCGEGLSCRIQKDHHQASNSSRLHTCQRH
Chain of Epidermal growth factor receptor (Homo sapiens) (P00533 whole entry, looked up): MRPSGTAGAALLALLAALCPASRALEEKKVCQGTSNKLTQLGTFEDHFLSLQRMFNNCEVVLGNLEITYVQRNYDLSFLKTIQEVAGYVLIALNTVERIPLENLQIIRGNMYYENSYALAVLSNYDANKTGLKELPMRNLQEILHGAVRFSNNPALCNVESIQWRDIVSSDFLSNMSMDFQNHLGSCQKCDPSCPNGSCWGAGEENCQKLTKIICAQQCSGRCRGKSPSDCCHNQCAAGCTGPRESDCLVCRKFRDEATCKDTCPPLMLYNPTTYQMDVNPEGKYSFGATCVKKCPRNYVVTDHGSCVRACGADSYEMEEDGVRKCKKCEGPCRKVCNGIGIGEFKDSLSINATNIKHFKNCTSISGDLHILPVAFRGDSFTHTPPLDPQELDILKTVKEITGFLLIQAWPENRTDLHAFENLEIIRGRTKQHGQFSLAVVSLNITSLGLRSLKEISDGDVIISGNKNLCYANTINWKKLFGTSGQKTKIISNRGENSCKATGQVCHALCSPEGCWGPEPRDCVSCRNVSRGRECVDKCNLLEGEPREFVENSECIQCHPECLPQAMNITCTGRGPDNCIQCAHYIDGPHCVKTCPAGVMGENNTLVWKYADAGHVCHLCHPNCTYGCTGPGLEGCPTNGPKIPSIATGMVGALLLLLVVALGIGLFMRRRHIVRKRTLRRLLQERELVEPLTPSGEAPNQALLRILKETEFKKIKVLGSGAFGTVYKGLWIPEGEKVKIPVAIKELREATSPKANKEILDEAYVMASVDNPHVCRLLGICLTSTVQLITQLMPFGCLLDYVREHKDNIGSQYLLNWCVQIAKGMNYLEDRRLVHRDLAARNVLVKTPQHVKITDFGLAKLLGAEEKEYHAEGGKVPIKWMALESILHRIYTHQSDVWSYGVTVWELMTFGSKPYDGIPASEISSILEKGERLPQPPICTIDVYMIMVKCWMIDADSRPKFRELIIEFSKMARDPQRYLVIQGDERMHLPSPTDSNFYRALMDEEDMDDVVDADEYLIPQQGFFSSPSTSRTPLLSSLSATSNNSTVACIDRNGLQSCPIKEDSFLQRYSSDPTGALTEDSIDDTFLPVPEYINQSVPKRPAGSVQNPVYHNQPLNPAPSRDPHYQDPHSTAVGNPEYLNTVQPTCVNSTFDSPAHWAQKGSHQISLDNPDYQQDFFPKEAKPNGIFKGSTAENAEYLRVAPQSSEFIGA

As to `COc1cc2c(cc1OC)CN(C(=O)[C@H]1[C@@H]3C(=O)O[C@@H](c4ccccc4)[C@@H](c4ccccc4)N3[C@@H](c3ccccc3OCCO)[C@]13C(=O)Nc1ccc(C#CCCO)cc13)CC2`, the composite z-score in test [1] is 1.37; in test [2] it was -0.112; in test [3] it was -0.294; in test [5] it was 0.786; in test [6], 1.28; in [7], 0.47. Further, the values for the composite z-score in test [8], in test [9] and in [10] were 0.964, 0.518 and 0.931, respectively. In addition, in [4], the z-score was -0.826 (inactive).

As to `COc1ccccc1CN1C(=O)c2ccccc2[C@@]2(Cc3ccccc3N(CCCN(C)C)C2=O)[C@@H]1c1ccc(CO)cc1`, the composite z-score in test [1] was 0.269; in test [2] it was -0.169; in test [3], -0.649; in [5] it was 0.165; in test [6], 0.0081; in test [7], 0.237. In addition, the values for the composite z-score in test [8], in test [9] and in test [10] were 0.76, 1.05 and 1.19, respectively. Also, the z-score in test [4] was -0.706 (inactive).

Regarding `CC[C@@H]1C=C(C(=O)O)[C@H](c2cccc3ccccc23)N1S(=O)(=O)c1ccc(C)cc1`, the composite z-score is 0.819 in [1]; 0.0149 in [2]; 0.0792 in [3]; 0.51 in test [5]; 0.466 in test [6]; 0.294 in test [7]. For the same molecule, the composite z-score was determined as 0.495 in test [8], 0.153 in test [9] and 1.02 in test [10]. Moreover, the z-score in test [4] was 0.756 (inactive).

Turning to `CC(C)[Si](C#CCCCC#N)(Oc1ccccc1Br)C(C)C`, the composite z-score is 0.436 in test [1]; -0.288 in [2]; -0.536 in test [3]; 0.361 in test [5]; 0.693 in test [6]; 0.216 in test [7]. Moreover, the composite z-score was 0.58 in test [8], -0.108 in test [9] and 0.32 in [10]. Besides, the z-score in test [4] was -0.542 (inactive).

Take `C=C(CCCC)/C(=C/C[C@H](OC(C)=O)c1ccccc1OCCO)c1cnc2ccccc2c1`: the composite z-score in [1] is 0.593; in test [2], -0.278; in test [3], -0.114; in [5], 0.931; in test [6], -0.0183; in test [7], 0.0674. The values for the composite z-score in test [8], in test [9] and in [10] were 0.747, 0.277 and 1.52, respectively. In addition, the z-score in test [4] is 1.81 (inactive).

For `C#CCN1[C@@H](Cc2ccc(O)cc2)C(=O)O[C@H](Cc2ccccc2)[C@@H]1/C=C/C1CC1`, the composite z-score was -0.0032 in test [1]; -0.366 in test [2]; -0.337 in test [3]; 0.172 in test [5]; -0.102 in test [6]; 0.002 in test [7]. Further, the figures for the composite z-score in [8], in test [9] and in test [10] were -0.149, 0.0874 and 0.718, respectively. In test [4], the z-score was 1.99 (inactive).

Take `O=C1[C@H]2C=C(I)[C@H](C[C@@H]2OCCCCO)[C@@]12CO2`: the composite z-score in test [1] is 1.15; in test [2], -0.0509; in test [3], 0.0634; in test [5], -0.0509; in test [6], 0.0622; in test [7], -0.15. Moreover, the composite z-score is -0.0542 in test [8], 0.062 in test [9] and 0.873 in test [10]. In addition, the z-score in [4] was 0.0898 (inactive).

As to `[N-]=[N+]=Nc1ccccc1C[C@]1(C(=O)NCC(O)CO)N=C(c2ccc(OCCCO)cc2)O[C@H]1c1ccccc1` (stereo not given in full), the composite z-score in test [1] is 0.848; in test [2] it was 0.603; in test [3] it was 0.965; in test [5] it was 0.786; in [6], 0.544; in test [7], -0.704. Also, the composite z-score in test [8] was -0.107; in test [9] it was -0.735; in [10], 0.537. Also, the z-score in [4] is -0.29 (inactive).

As for `CC1CC/C=C\[C@H]2OC34C=CCN(Cn5nnc6ccccc65)C(=O)[C@H]3N(CCCCCO)C(=O)[C@@H]4C2C(=O)O1` (stereo not given in full), the composite z-score is 0.285 in test [1]; -0.415 in [2]; 0.598 in test [3]; -1.26 in test [5]; -1.32 in test [6]; -0.494 in test [7]. Further, the composite z-score in [8] is -0.186; in test [9], -1.27; in test [10], -0.318. The z-score in test [4] is 0.271 (inactive).

Regarding `COc1ccc([C@H]2OC[C@@H]3CCC(=O)N32)cc1`, the composite z-score in [1] is 0.178; in test [2], -0.235; in test [3], -0.374; in test [5], 0.66; in test [6], 1.17; in test [7], 0.339. In addition, the composite z-score in [8] came to 0.954; in [9] it was 0.294; in test [10] it was 0.0892. Further, the z-score in [4] is -0.00375 (inactive).

Consider `COC(=O)[C@@]1(Cc2ccc(F)cc2)[C@H]2c3cc(C(=O)N(C)C)n(Cc4ccc(C)o4)c3C[C@H]2CN1C(=O)c1ccccc1`, for which the composite z-score in test [1] was 1.29; in [2], 2.05; in test [3] it was 0.495; in test [5], 0.152; in [6], 0.102; in test [7], -1.87. Moreover, the composite z-score is -1.13 in test [8], -1.39 in test [9] and 1.07 in test [10]. Besides, in [4], the z-score was -1.6 (inactive).

Take `Cc1ccc(/C=C/C=O)cc1`: the composite z-score in [1] is 1.21; in test [2] it was -0.051; in test [3] it was 0.44; in test [5], -0.0586; in test [6], -0.472; in test [7], -0.817. In addition, the results for the composite z-score in [8], in test [9] and in [10] were -0.955, -0.0317 and 0.579, respectively. For the same molecule, in [4], the z-score is -0.0631 (inactive).

In the case of `COC(=O)C(CC#Cc1ccc2c(c1)[C@]1(C(=O)N2)[C@H](c2ccc(O)cc2)N2[C@H](c3ccccc3)[C@H](c3ccccc3)OC(=O)[C@H]2[C@@H]1C(=O)N1CCN(c2ncccn2)CC1)C(=O)OC`, the composite z-score was 1.69 in test [1]; 0.534 in [2]; 0.508 in [3]; 0.621 in test [5]; 1.03 in test [6]; 0.116 in test [7]. Moreover, the values for the composite z-score in test [8], in test [9] and in test [10] were 0.655, 0.0879 and 0.126, respectively. Further, the z-score in test [4] is -0.84 (inactive).

On to `CC(C)NC(=O)[C@@H]1c2ccccc2C(=O)N(C(C)C)[C@H]1c1ccc(CO)cc1`, for which the composite z-score in test [1] is -0.509; in [2], -0.29; in [3], 0.91; in test [5], -0.633; in [6], 0.134; in test [7], -1. In addition, the composite z-score is -0.994 in test [8], -1.72 in test [9] and -0.751 in test [10]. Besides, the z-score in test [4] is -0.0664 (inactive).

As for `O=C1N(CCS(=O)(=O)c2ccccc2)c2ccccc2[C@@H]2OC(c3ccc(OCCCO)cc3)=N[C@]12Cc1ccccc1`, the composite z-score came to 1.49 in [1]; 0.0733 in [2]; 0.393 in test [3]; 0.379 in test [5]; 1.28 in test [6]; 0.542 in test [7]. Moreover, the composite z-score in test [8] was determined as 1.29; in test [9] it was 0.432; in test [10], 0.995. Moreover, the z-score in test [4] was -0.917 (inactive).

On to `CCOC(=O)C[C@H]1[C@H](OC(=O)c2ccc(-c3ccccc3)cc2)[C@@H](NC(=O)c2ccccc2)c2cc(OCCCO)ccc2N1C(=O)Cc1ccc(OC)cc1`, for which the composite z-score is -0.881 in [1]; -0.0345 in test [2]; 0.565 in [3]; 0.241 in test [5]; -0.919 in test [6]; 0.0903 in [7]. The composite z-score in test [8] was -0.56; in test [9], -0.237; in [10] it was 0.54. Besides, in test [4], the z-score is -0.486 (inactive).

With `C[N+](C)(C)CCCC[C@@H]1NC(=O)[C@@H]2C[C@H](C(=O)NCCCCCN)[C@H](c3ccc(O)cc3)N2C1=O`, the composite z-score in test [1] stood at 1.55; in test [2], 1.16; in test [3], 0.808; in [5] it was 1.42; in [6], 1.29; in test [7] it was 0.024. The composite z-score in test [8] came out at 0.878; in test [9], 0.308; in test [10], 0.199. Further, the z-score in test [4] was -1.1 (inactive).
